How the values were obtained:
Test in all cases: log2 ratio of Biotin-Ahx-Ub-VS probe labelling (fragment/DMSO); higher = less target engagement (more negative = stronger competition), active = hit call of the paper (q ≤ 0.05, log2 ratio ≤ -1)
Conditions in all cases: compound concentration: 200 uM; treatment time: 3 h
[1] = biological target: USP34 (UniProt Q70CQ2)
How it was run: (§1)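 HEK293T lysate in Tris/CHAPS/IGEPAL buffer with protease inhibitors (495 µg per sample) was given fragment at 200 µM or vehicle for 3 h, in triplicate. It then received Biotin-Ahx-Ub-VS at 0.5 µM final for 1 h. Labelled DUBs were NeutrAvidin-enriched, digested with LysC and trypsin, and run by diaPASEF LC-MS/MS. Values are average log2 fragment/vehicle ratios by unpaired t-test on global-median-normalised Spectronaut quantities of proteins with ≥2 unique peptides.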

[2] = biological target: T1, USP36 (UniProt Q9P275)
T1 sequence (whole entry): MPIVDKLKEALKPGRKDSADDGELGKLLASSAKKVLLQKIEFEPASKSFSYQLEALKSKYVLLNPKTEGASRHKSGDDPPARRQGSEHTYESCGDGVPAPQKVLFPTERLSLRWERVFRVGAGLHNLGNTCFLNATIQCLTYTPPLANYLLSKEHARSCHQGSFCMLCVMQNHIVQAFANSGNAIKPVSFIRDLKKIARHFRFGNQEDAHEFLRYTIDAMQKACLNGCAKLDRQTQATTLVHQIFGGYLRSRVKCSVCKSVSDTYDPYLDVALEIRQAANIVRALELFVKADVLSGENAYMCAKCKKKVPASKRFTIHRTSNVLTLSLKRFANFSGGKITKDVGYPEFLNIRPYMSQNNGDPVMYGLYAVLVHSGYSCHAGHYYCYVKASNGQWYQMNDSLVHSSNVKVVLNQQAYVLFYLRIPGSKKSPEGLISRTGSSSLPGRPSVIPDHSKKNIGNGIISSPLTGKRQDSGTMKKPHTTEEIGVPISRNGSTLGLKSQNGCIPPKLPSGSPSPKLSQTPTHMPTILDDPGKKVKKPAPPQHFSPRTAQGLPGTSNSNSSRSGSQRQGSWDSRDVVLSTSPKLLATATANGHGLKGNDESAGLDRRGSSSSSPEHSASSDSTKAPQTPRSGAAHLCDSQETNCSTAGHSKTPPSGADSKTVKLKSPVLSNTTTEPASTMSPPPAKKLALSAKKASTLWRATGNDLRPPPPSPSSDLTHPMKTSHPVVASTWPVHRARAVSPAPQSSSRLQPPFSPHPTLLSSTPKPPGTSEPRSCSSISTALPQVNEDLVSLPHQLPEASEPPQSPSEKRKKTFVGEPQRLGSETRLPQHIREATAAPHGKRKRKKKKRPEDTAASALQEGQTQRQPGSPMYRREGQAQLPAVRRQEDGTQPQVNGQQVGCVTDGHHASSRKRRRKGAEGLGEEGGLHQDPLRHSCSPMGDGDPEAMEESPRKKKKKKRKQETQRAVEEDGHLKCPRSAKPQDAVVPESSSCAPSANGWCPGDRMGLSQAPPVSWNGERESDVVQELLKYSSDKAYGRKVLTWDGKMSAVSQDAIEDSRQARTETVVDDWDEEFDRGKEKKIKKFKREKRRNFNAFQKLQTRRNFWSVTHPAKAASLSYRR
How it was run: as §1

[3] = biological target: T2, USP38 (UniProt Q8NB14)
T2 sequence (whole entry): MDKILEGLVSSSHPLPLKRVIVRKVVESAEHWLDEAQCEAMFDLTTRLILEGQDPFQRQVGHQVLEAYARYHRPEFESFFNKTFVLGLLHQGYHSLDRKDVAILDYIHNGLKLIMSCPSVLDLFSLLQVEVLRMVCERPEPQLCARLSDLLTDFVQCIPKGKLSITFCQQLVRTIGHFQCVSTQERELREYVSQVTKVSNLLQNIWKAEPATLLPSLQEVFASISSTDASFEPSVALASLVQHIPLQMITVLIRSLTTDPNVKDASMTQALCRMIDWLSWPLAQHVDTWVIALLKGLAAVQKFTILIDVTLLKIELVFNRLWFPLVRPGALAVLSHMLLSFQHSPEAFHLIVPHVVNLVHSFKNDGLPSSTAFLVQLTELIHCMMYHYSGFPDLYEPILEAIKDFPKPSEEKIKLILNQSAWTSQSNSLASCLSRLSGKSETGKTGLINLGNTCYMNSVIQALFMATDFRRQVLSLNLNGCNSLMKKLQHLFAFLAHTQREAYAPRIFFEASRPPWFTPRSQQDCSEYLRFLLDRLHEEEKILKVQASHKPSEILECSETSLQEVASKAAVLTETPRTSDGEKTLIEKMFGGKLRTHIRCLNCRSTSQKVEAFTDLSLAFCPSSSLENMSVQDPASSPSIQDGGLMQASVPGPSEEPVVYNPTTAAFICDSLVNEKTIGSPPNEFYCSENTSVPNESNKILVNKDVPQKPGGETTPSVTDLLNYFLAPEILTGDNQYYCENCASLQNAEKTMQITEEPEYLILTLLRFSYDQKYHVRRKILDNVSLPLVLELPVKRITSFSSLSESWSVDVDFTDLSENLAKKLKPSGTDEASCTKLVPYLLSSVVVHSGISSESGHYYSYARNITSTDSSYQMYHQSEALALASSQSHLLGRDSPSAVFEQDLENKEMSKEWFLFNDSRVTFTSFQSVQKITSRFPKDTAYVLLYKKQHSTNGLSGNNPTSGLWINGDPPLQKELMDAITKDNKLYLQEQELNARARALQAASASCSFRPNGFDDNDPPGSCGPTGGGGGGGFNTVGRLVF
How it was run: as §1

[4] = biological target: T3, USP39 (UniProt Q53GS9)
T3 sequence (whole entry): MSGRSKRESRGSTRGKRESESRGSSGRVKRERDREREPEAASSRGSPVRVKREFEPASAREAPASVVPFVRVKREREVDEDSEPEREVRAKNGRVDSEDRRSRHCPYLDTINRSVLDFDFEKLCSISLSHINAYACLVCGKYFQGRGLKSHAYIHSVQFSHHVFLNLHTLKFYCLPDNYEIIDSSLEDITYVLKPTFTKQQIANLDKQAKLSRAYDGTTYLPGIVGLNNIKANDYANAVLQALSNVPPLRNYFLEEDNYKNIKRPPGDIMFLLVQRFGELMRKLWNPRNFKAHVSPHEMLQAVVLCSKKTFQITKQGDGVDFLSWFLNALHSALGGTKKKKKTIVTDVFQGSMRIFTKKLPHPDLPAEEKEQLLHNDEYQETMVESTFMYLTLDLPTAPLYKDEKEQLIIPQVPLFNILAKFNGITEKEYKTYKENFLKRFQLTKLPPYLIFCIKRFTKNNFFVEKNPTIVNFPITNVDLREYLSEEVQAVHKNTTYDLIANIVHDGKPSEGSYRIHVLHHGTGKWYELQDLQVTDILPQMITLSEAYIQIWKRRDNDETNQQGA
How it was run: as §1

[5] = biological target: T4, USP4 (UniProt Q13107)
T4 sequence (whole entry): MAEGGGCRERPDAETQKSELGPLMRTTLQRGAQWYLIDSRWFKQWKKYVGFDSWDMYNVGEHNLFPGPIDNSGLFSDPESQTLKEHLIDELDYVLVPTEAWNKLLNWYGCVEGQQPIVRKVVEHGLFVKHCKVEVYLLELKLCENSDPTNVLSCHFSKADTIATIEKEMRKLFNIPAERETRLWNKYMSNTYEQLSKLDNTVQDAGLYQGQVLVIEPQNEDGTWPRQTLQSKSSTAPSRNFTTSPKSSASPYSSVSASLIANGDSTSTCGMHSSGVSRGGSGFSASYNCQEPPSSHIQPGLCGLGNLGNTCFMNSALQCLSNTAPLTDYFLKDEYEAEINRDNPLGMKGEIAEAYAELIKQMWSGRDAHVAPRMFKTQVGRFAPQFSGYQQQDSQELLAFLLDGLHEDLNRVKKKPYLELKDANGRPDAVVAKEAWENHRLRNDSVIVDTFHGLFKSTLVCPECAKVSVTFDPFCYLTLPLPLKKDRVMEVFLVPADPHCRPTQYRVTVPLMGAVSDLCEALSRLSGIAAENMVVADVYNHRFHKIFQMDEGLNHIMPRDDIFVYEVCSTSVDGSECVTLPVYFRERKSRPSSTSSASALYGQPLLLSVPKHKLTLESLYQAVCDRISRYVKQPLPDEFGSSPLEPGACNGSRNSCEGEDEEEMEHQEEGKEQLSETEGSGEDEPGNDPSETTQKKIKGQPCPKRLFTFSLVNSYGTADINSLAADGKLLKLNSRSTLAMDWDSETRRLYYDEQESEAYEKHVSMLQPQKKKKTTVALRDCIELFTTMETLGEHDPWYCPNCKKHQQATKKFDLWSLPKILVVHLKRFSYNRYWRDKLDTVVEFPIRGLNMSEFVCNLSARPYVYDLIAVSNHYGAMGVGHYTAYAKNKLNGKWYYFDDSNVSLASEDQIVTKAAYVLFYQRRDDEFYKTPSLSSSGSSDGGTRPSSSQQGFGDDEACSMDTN
How it was run: as §1

Measured: log2 ratio of Biotin-Ahx-Ub-VS probe labelling

Chain of USP34 (Q70CQ2 whole entry, the tested form may be a part): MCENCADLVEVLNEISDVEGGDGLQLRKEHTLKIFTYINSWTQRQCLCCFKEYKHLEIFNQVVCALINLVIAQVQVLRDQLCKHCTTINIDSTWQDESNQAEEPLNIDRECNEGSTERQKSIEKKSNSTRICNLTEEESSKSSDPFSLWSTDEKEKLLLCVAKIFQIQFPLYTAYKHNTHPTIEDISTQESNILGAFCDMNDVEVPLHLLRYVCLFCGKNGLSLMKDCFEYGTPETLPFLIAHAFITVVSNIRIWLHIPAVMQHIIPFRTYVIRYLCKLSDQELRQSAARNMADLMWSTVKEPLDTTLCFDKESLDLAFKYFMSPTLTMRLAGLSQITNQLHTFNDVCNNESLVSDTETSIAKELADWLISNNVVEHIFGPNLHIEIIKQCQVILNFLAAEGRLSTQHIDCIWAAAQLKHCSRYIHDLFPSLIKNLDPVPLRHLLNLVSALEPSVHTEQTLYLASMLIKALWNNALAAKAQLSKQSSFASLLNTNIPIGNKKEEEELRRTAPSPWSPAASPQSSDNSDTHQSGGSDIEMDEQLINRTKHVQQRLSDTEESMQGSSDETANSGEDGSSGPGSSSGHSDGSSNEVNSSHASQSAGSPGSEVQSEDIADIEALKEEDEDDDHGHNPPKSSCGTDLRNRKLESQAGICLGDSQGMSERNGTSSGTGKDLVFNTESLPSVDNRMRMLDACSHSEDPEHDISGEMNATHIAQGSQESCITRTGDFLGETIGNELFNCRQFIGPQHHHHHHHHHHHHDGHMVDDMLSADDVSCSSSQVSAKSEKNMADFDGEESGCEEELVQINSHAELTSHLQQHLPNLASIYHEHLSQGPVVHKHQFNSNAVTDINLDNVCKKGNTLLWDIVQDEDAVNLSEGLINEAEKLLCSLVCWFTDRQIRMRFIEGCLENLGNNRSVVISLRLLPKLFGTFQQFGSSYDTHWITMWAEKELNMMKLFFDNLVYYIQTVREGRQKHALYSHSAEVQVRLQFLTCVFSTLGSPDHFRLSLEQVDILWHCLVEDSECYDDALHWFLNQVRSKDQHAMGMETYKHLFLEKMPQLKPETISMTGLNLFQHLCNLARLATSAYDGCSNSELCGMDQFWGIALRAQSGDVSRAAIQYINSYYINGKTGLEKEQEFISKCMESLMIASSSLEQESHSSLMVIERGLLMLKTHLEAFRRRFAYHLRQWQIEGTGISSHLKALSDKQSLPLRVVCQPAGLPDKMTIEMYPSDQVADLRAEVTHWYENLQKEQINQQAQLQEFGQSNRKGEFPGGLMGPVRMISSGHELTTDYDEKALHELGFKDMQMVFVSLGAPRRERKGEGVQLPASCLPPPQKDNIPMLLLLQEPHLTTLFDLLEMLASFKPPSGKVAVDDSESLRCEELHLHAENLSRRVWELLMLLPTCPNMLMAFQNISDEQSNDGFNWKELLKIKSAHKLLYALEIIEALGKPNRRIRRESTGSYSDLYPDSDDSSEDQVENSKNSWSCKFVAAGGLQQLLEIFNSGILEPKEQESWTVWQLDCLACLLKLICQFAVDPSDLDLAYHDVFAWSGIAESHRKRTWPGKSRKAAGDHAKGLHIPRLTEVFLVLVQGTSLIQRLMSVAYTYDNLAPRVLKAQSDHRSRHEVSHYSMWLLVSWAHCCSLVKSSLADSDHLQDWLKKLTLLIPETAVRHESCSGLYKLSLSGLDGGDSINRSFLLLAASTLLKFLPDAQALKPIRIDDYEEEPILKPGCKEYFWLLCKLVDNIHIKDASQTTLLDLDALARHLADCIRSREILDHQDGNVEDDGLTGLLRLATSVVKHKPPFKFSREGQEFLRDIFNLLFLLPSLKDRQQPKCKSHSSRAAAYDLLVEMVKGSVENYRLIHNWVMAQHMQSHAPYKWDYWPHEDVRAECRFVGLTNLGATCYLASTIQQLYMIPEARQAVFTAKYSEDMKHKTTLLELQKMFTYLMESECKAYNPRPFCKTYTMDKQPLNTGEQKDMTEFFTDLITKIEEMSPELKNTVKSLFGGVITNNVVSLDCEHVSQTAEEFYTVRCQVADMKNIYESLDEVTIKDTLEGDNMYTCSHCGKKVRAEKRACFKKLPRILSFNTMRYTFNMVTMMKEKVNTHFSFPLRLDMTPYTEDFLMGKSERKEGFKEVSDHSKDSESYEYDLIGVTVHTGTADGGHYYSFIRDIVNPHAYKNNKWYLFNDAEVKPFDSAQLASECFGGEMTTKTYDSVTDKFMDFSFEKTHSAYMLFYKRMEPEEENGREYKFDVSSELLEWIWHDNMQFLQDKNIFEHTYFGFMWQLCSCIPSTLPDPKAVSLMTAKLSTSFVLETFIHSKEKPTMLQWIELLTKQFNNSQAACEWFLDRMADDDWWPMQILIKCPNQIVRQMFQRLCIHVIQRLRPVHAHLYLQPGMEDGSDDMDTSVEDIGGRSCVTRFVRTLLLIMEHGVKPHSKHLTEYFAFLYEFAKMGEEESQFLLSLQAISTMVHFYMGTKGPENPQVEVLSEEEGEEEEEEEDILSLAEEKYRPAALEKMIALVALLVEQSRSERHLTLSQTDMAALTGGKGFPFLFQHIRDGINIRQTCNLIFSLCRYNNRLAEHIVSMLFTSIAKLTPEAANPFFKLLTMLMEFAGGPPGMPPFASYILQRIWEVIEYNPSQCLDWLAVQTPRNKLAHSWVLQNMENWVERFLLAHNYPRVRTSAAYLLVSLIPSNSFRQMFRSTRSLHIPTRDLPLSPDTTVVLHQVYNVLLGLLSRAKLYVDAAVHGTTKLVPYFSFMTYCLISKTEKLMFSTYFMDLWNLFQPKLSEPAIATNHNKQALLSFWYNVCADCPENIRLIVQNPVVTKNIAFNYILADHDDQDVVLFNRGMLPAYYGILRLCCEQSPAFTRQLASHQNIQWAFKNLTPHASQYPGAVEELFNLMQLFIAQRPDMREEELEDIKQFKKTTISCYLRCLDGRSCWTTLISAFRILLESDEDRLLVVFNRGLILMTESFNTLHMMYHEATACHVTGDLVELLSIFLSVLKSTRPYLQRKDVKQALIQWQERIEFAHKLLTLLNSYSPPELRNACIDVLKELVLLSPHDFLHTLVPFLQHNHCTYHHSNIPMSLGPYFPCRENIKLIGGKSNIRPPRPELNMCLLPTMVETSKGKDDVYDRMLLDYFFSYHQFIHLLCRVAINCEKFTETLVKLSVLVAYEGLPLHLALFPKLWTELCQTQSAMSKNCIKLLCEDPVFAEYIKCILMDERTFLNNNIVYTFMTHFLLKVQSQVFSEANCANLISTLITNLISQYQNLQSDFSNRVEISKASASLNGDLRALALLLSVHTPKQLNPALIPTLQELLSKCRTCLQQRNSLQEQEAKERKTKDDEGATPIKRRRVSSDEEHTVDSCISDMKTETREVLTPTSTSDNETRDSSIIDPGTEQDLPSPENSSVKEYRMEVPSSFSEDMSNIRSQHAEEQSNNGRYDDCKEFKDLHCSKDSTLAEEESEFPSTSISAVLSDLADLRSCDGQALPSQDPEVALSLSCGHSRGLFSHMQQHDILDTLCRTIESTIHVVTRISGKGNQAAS

CCC1c2ccsc2CCN1C(=O)CCl (stereo not given)
inactive: [1] -0.381 | [2] -0.0771 | [3] -0.204 | [4] 0.162 | [5] -0.497
